Experimental findings from PubChem BioAssay (Tox21) are described below.

Assay [1] in a line: qHTS assay for small molecule agonists of the p53 signaling pathway (AID 651631; calls by dose curve; note: nearly all actives have a fitted effect of over 15% in size; note: potency is the fitted concentration of half-maximal effect). In outline: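 Agonist mode screen using a stably integrated beta-lactamase gene under p53 response elements in HCT-116 cells. Compound exposure lasts 16 h at 37 °C; fluorescence intensity is measured following 2 h FRET substrate loading.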
Background: Quantitative high-throughput screening tests each substance at several concentrations.

The nature of assay [2]: qHTS assay for small molecule agonists of the p53 signaling pathway - cell viability (AID 651633; calls by dose curve;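 note: p53RE-bla HCT reporter cells with a stable beta-lactamase p53 reporter; series mostly up to about 83 µM; % is set by controls: 0 for no effect and ±100 for the full control effect; nearly all actives have a fitted effect of over 30% in size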). Put shortly: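 p53RE-bla cells were treated with compound for 16 hours at 37 C. Cytotoxicity was then measured as CellTiter-Glo luminescence after 30 min at room temperature.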
Assay [3] in a line: qHTS assay to test for compound auto fluorescence at 590 nm (red) in HepG2 cells (AID 720674). Note: % is set by controls: 0 for no effect and ±100 for the full control effect. Put shortly:
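Fluorescence at 590 nm emission following 540 nm excitation was recorded from HepG2 wells one hour after compound transfer, with DMSO-only wells as vehicle and Rose Bengal sodium equivalency as the scale.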

The nature of assay [4]: qHTS assay to test for compound auto fluorescence at 535 nm (green) in HepG2 cells (AID 720675). Note: % is set by controls: 0 for no effect and ±100 for the full control effect.
Assay [5] is described as follows: qHTS assay to test for compound auto fluorescence at 460 nm (blue) in HEK293 cells (AID 720678). Note: % is set by controls: 0 for no effect and ±100 for the full control effect. Put shortly: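 Triamterene serves as the blue fluorophore standard. Compound signal at 405/460 nm is read in HEK293 wells (2,000 cells, 10% dialyzed FBS) after overnight treatment at 37C.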
Assay [6] in a line: qHTS assay to test for compound auto fluorescence at 590 nm (red) in HEK293 cells (AID 720679). Note: % is set by controls: 0 for no effect and ±100 for the full control effect. Put shortly: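 We plated HEK293 cells in 10% dialyzed FBS medium, let them adhere for 4-5 hr, then added 23 nL compound. Overnight at 37C and 5% CO2 preceded fluorescence measurement at 540/590nm.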
Assay [7] can be described thus: qHTS assay to test for compound auto fluorescence at 460 nm (blue) in HEK293 cell free culture (AID 720681). Note: % is set by controls: 0 for no effect and ±100 for the full control effect. In outline: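 Compounds were added to cell-free DMEM with 10% FBS and fluorescence read directly. The blue channel used 405 nm excitation and 460 nm emission, with triamterene as the reference fluorophore.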
Assay [8] in a line: qHTS assay to test for compound auto fluorescence at 535 nm (green) in HEK293 cell free culture (AID 720682). Note: % is set by controls: 0 for no effect and ±100 for the full control effect. In outline: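 No cells present: wells hold DMEM supplemented with 10% FBS, into which compound or vehicle is pinned. Green emission is then recorded (485 nm excitation, 535 nm emission) and scaled to fluorescein.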
A short description of assay [9]: qHTS assay to test for compound auto fluorescence at 590 nm (red) in HepG2 cell free culture (AID 720684). Note: % is set by controls: 0 for no effect and ±100 for the full control effect. Put shortly: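 Rose Bengal sodium served as the reference for red signal. Test compounds were dispensed into serum-containing MEM (10% FBS) without cells, and plates were read at 540/590 nm.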
A short description of assay [10]: qHTS assay to test for compound auto fluorescence at 460 nm (blue) in HepG2 cell free culture (AID 720685). Note: % is set by controls: 0 for no effect and ±100 for the full control effect. Put shortly:
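Cell-free plates of MEM plus 10% FBS received 23 nL compound or DMSO vehicle; blue-channel (405/460 nm) intensity scored against triamterene as reference fluorophore.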

A short description of assay [11]: qHTS assay to test for compound auto fluorescence at 460 nm (blue) in HepG2 cells (AID 720687). Note: % is set by controls: 0 for no effect and ±100 for the full control effect. In outline:
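HepG2 cells in MEM with 10% FBS, attached overnight at 37 C, were exposed to compound or DMSO for 1 hr at 37 C, 5% CO2. Blue fluorescence was read at 405/460 nm, with triamterene as reference fluorophore.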

Assay [12] has as its target Glucocorticoid receptor (Homo sapiens) (UniProt P04150). The assay can be described thus: qHTS assay to identify small molecule agonists of the glucocorticoid receptor (GR) signaling pathway (AID 720691; active = well fitted activation curve with a large enough effect in the signal ratio in the repeat runs, not every such curve was filed as active; the % refers to the signal ratio; note: % is set by controls: 0 for no effect and ±100 for the full control effect). Put shortly:
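Compounds in DMSO, alongside positive controls, were added to GR-bla HeLa reporter cells and incubated 18 h at 37 C; GRE-driven beta-lactamase was detected by fluorescence after 2 h with FRET substrate at room temperature.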

Assay [13] has the same target. As to the kind of experiment: qHTS assay to identify small molecule antagonists of the glucocorticoid receptor (GR) signaling pathway (AID 720692; active = well fitted inhibition curve with a large enough effect in the signal ratio in the repeat runs, not every such curve was filed as active; the % refers to the signal ratio; note: % is set by controls: 0 for no effect and ±100 for the full control effect). Put shortly: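 In a 1536-well cell format, compounds were added 4 h after seeding GR-bla HeLa cells, together with dexamethasone at 5 nM final; reporter activity was measured by FRET-substrate fluorescence following 18 h at 37 C.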

Assay [14] is described as follows: qHTS assay to test for compound auto fluorescence at 535 nm (green) in HEK293 cells (AID 720680). Note: % is set by controls: 0 for no effect and ±100 for the full control effect.
Assay [15] in a line: qHTS assay to test for compound auto fluorescence at 535 nm (green) in HepG2 cell free culture (AID 720686). Note: % is set by controls: 0 for no effect and ±100 for the full control effect.
A short description of assay [16]: qHTS assay for small molecules that induce genotoxicity in human embryonic kidney cells expressing luciferase-tagged ATAD5 - cell viability (AID 651634; calls by dose curve; note: nearly all actives have a fitted effect of over 25% in size; note: potency is the fitted concentration of half-maximal effect). Put shortly:
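Here HEK293T cells with the ATAD5 luciferase reporter are incubated with test compounds for 15.5 hr, and cytotoxicity is then gauged by measuring protease activity in live cells using fluorescence.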

Assay [17] can be described thus: qHTS assay to test for compound auto fluorescence at 590 nm (red) in HEK293 cell free culture (AID 720683). Note: % is set by controls: 0 for no effect and ±100 for the full control effect. Put shortly: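 Cell-free wells of DMEM with 10% FBS received compound, and intrinsic fluorescence was read at excitation/emission 540/590 nm. Values expressed as equivalence to Rose Bengal sodium.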
Assay [18] in a line: qHTS assay for small molecules that induce genotoxicity in human embryonic kidney cells expressing luciferase-tagged ATAD5 (AID 651632). Note: potency is the fitted concentration of half-maximal effect; nearly all actives have a fitted effect of over 15% in size. Put shortly: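 DMSO vehicle served as the control. HEK293T reporter cells, 16 hr at 37C, then 30 min Amplite at room temperature; ATAD5 induction is measured as luciferase activity.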
The nature of assay [19]: qHTS assay for small molecule disruptors of the mitochondrial membrane potential - cell viability (AID 720634; calls by dose curve; note: nearly all actives have a fitted effect of over 20% in size; note: potency is the fitted concentration of half-maximal effect). In outline: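 Viability of HepG2 cells is scored from ATP content by luminescence; cells are exposed to compound for 1 hr at 37 C and 5% CO2, then dosed with m-MPI dye before the CellTiter-Glo reagent.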
Assay [20] in a line: qHTS assay for small molecule disruptors of the mitochondrial membrane potential (AID 720635). Note: potency is the fitted concentration of half-maximal effect. Put shortly: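 HepG2 cells exposed to compound 1 hr at 37C, then Mito-MPS dye 30 min. Ratio read of aggregate (540/590 nm) versus monomer (490/535 nm) fluorescence.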

A number with no mark means an inactive call. Records with an inconclusive call do not appear. Calls of active or inactive are those of the source. Unless noted, calls come from the whole dose curve; as a rule, active = well fitted curve in the direction sought with a large enough effect in the repeat runs; inconclusive = weak or mixed curves; inactive = no such curve, though single readings can be large; an effect the other way counts as inactive or inconclusive.

Sequence of Glucocorticoid receptor (Homo sapiens) (P04150 whole entry, looked up): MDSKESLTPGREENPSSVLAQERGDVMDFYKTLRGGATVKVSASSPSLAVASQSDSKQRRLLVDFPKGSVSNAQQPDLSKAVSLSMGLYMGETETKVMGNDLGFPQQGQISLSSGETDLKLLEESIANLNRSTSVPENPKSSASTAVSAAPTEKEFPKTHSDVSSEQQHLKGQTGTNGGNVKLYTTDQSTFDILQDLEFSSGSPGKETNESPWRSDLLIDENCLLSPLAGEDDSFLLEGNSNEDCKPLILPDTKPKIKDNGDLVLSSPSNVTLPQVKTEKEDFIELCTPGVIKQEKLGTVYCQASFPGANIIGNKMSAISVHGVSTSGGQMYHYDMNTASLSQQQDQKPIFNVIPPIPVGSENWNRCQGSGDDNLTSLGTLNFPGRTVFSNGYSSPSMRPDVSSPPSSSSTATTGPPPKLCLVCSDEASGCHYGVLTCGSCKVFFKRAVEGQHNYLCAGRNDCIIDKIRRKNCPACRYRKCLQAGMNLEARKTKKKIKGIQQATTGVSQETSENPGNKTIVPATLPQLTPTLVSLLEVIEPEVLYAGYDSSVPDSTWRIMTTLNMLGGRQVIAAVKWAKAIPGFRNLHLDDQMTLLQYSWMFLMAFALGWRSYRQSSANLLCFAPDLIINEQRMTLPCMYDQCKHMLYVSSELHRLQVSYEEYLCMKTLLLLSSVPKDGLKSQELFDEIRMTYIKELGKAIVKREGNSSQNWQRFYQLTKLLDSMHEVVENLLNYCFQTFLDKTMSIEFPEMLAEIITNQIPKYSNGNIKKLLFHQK

For `C1CCOC1`, the Potency entry in [1], in assay [2], in [12] and in assay [13] was “inactive” each time. Besides, the compound was called inactive in assay [3], in [4], in assay [5], in assay [6], in assay [7] and in [8]. Also, the call in assay [9], in [10] and in [11] was inactive.

Turning to `CCOc1ccc2nc(N)sc2c1`, the Potency result in [1], in [2], in [12] and in [13] was “inactive” each time. Moreover, the outcome in assay [3], in assay [4], in assay [5], in [6], in assay [14] and in assay [7] was inactive. In addition, the compound was called inactive in assay [8], in assay [9], in [10], in [15] and in assay [11].

`C1CSCCS1`: the Potency result in assay [1], in [2], in [16], in assay [12] and in assay [13] was “inactive” each time. Besides, the result in assay [3], in assay [5], in assay [6], in assay [14], in [8] and in assay [17] was inactive. In addition, the call in assay [9] and in assay [15] was inactive.

For the compound `COc1ccc2nc(NC(=O)Nc3ccccc3)sc2c1`, the Potency in assay [18] is 0.75 µM (active); in assay [19], 6.68 µM (active); in assay [20], 1.19 µM (active). For the same compound, the Potency entry in assay [2], in assay [16] and in assay [12] was “inactive” throughout. Moreover, the outcome in assay [3], in assay [4], in assay [5], in [6], in assay [14] and in [7] was inactive. The outcome in [8], in assay [17], in [9], in assay [10], in [15] and in assay [11] was inactive.

As for `ICCc1ccccc1`, the Potency entry in [1], in assay [2], in assay [16] and in [19] was “inactive” each time. Moreover, the compound was called inactive in assay [3], in assay [5], in assay [14], in assay [7], in [8] and in assay [17]. Further, the result in [9], in assay [10], in assay [15] and in [11] was inactive.

Take `CCCCc1ccc2nc(NC(=O)OC)[nH]c2c1`: the Potency was 0.0507 µM (active) in assay [1] and 0.0902 µM (active) in assay [16]. For the same compound, the Potency result in [2] and in assay [19] was “inactive” each time. The fluorescence, relative to Rose Bengal in assay [3] is -0.46% [at 18.6 µM]. Besides, in assay [5], the fluorescence, % of triamterene was -0.014% [at 18.6 µM]. Further, the fluorescence, % of fluorescent control in assay [6] was 0.021% [at 18.6 µM]; in assay [7], -0.0022% [at 18.6 µM]; in [17], 0.113% [at 18.6 µM]; in [10], -0.0558% [at 18.6 µM]; in assay [11], -0.0106% [at 18.6 µM]. Also, the fluorescence, % of fluorescein in assay [14] is -0.231% [at 18.6 µM]. Besides, the activity change in assay [8] was 0.0865% [at 18.6 µM]. Further, the fluorescence, % of Rose Bengal in assay [9] was 0.0227% [at 18.6 µM]. The fluorescence, % of fluorescein control in assay [15] was -0.0094% [at 18.6 µM].

Turning to `CCCCCCC`, the Potency result in assay [1], in assay [2], in assay [16], in [20] and in assay [12] was “inactive” each time. Also, the compound was classed as inactive in assay [3], in assay [4], in assay [5], in assay [6], in [14] and in [7]. For the same compound, the compound was classed as inactive in assay [8], in assay [17], in [9], in assay [10], in [15] and in assay [11].

As to `Cc1ccc([N+](=O)[O-])cc1Cl`, the Potency result in [1], in assay [2], in assay [16], in [19], in assay [12] and in assay [13] was “inactive” each time. Also, the call in assay [3], in assay [4], in assay [5], in assay [6], in [14] and in [7] was inactive. In addition, the result in [8], in [9], in [15] and in assay [11] was inactive.

As for `CCOC(=O)[C@H](CCc1ccccc1)N[C@@H](C)C(=O)N1Cc2cc(OC)c(OC)cc2C[C@H]1C(=O)O`, the Potency entry in assay [1], in assay [2], in [16], in assay [19] and in assay [20] was “inactive” in each case. Moreover, the call in [3], in [4], in [5], in assay [6], in assay [14] and in assay [8] was inactive. Further, the compound was classed as inactive in [9], in assay [10], in assay [15] and in assay [11].
